Drawing on PubChem BioAssay AID1053127 (Broad Institute, 2014), this text covers outcome for ten compounds.

SMILES strings stand for the structures. Potency and affinity values are given separately. Active and inactive are the calls of the source.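 How the source made its calls: active means compounds whose fitted curve of lowered CTGF expression reaches half effect within a set concentration limit; inconclusive means flat moderate drop in CTGF, or unreliable curve fit; inactive means the rest.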

The nature of the test: YAP1 overexpression rescue of CTGF inhibition – DLD1 cells, RT-qPCR, cherry-pick, mechanism study for YAP1 pathway inhibitor project, dose response (AID 1053127). The settings on record: DLD1 YAP1-overexpressing, CTGF mRNA qPCR, 24 h; series mostly up to 26 µM. (Quantitative PCR measures a nucleic acid by following its amplification.)
Consider `O=C(Cc1ccncc1)N1CCCCN2[C@@H](CO)[C@@H](c3ccc(C#Cc4ccccc4F)cc3)[C@@H]2C1`, for which the call was inactive.

With `COc1cccc(-c2ccc([C@H]3[C@H](CO)N4CCCCN(C(=O)Cc5ccncc5)C[C@@H]34)cc2)c1`, the result was inactive.

`COc1cccc(-c2ccc([C@@H]3[C@@H](CO)N4CCCCN(C(=O)Cc5ccncc5)C[C@H]34)cc2)c1`: the outcome was inactive.

Regarding `O=C(Cc1ccncc1)N1CCCCN2[C@H](CO)[C@H](c3ccc(C#Cc4ccccc4F)cc3)[C@H]2C1`, the result was inactive.

For `COc1cccc(-c2ccc([C@@H]3[C@H]4CN(C(=O)Cc5ccncc5)CCCCN4[C@H]3CO)cc2)c1`, the outcome was inactive.

For the compound `COc1cccc(-c2ccc([C@@H]3[C@H](CO)N4CCCCN(C(=O)Cc5ccncc5)C[C@@H]34)cc2)c1`, the compound was called inactive.

Take `O=C(Cc1ccncc1)N1CCCCN2[C@@H](CO)[C@H](c3ccc(C#Cc4ccccc4F)cc3)[C@@H]2C1`: the call was inactive.

On to `O=C(Cc1ccncc1)N1CCCCN2[C@H](C1)[C@@H](c1ccc(C#Cc3ccccc3F)cc1)[C@@H]2CO`, for which the result was inactive.

Take `COc1cccc(-c2ccc([C@H]3[C@@H](CO)N4CCCCN(C(=O)Cc5ccncc5)C[C@H]34)cc2)c1`: the compound was classed as inactive.

For `COc1cccc(-c2ccc([C@H]3[C@@H](CO)N4CCCCN(C(=O)Cc5ccncc5)C[C@@H]34)cc2)c1`, the result was inactive.
